Values joined by “and” are separate entries in the source; they are usually repeats but may differ in a detail not shown here. Equal entries are not always repeated. About 2,000 (36%) of roughly 5,500 compounds were called active. Another 18% or so got no clear call; they are omitted. Rule as the data show it: active = normalized growth mostly below about 0.91 (no sharp cut-off); inconclusive = no clear call, values can overlap the other calls; inactive = mostly above about 0.92. Some of the results follow.
Experiment: chemical genetic growth profiling, strain panel (AID 1159580);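 also: tested at 20 µM; growth read once vehicle control cultures reached saturation at 30 °C; 1 = growth at the plate median or of vehicle wells; lower values mean less growth of the strain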
Conditions: S. cerevisiae deletion strains, growth OD

Measured: normalized growth

Cc1onc(-c2c(Cl)cccc2Cl)c1C(=O)N[C@@H]1C(=O)N2[C@@H]1SC(C)(C)[C@@H]2C(=O)O
inactive: locus YAL013W, strain DEP1, stronger effect = lower value 1.02 | locus YAL021C, strain ccr4, stronger effect = lower value 0.969 | locus YAL026C, strain drs2, stronger effect = lower value 1.02 | locus YAL030W, strain snc1, stronger effect = lower value 0.994 | locus YBL061C, strain skt5, stronger effect = lower value 0.991 | locus YBR009C, strain hhf1, stronger effect = lower value 1 | locus YBR021W, strain FUR4, stronger effect = lower value 1.03 | locus YBR023C, strain chs3, stronger effect = lower value 0.986 | locus YBR171W, strain sec66, stronger effect = lower value 0.993 | locus YBR229C, strain ROT2, stronger effect = lower value 1.01 | locus YBR231C, strain swc5, stronger effect = lower value 0.963 | locus YBR279W, strain paf1, stronger effect = lower value 0.993 | locus YCL011C, strain gbp2, stronger effect = lower value 1.01 | locus YCL016C, strain dcc1, stronger effect = lower value 1.03 | locus YCL029C, strain bik1, stronger effect = lower value 0.996 | locus YCL069W, strain vba3, stronger effect = lower value 0.995 | locus YCR088W, strain abp1, stronger effect = lower value 0.975 | locus YDL005C, strain med2, stronger effect = lower value 0.995 | locus YDL035C, strain GPR1, stronger effect = lower value 1.04 | locus YDL040C, strain nat1, stronger effect = lower value 0.988 | locus YDL074C, strain BRE1, stronger effect = lower value 1.01 | locus YDL101C, strain DUN1, stronger effect = lower value 1.01 | locus YDL134C, strain PPH21, stronger effect = lower value 1.05 | locus YDL185W, strain tfp1, stronger effect = lower value 0.991 | locus YDL192W, strain arf1, stronger effect = lower value 0.993 | locus YDR001C, strain nth1, stronger effect = lower value 0.97 | locus YDR069C, strain doa4, stronger effect = lower value 0.991 | locus YDR101C, strain arx1, stronger effect = lower value 0.994 | locus YDR137W, strain rgp1, stronger effect = lower value 0.991 | locus YDR150W, strain NUM1, stronger effect = lower value 1.02 | locus YDR159W, strain sac3, stronger effect = lower value 0.975 | locus YDR162C, strain NBP2, stronger effect = lower value 1.02 | locus YDR195W, strain ref2 0.889 | locus YDR297W, strain sur2, stronger effect = lower value 0.973 | locus YDR318W, strain mcm21, stronger effect = lower value 0.995 | locus YDR334W, strain swr1, stronger effect = lower value 0.948 | locus YDR335W, strain msn5, stronger effect = lower value 0.967 | locus YDR388W, stronger effect = lower value 1 | locus YDR392W, strain spt3, stronger effect = lower value 1.12 | locus YDR502C, strain sam2, stronger effect = lower value 0.996 | locus YEL003W, strain gim4, stronger effect = lower value 0.973 | locus YEL037C, strain rad23, stronger effect = lower value 0.995 | locus YEL061C, strain CIN8 (second series), stronger effect = lower value 0.971 | locus YEL061C, strain CIN8, stronger effect = lower value 1.01 | locus YER015W, strain faa2, stronger effect = lower value 0.991 | locus YER016W, strain bim1, stronger effect = lower value 0.997 | locus YER110C, stronger effect = lower value 0.992 | locus YER111C, strain swi4, stronger effect = lower value 0.998 | locus YER155C, strain BEM2 (second series), stronger effect = lower value 0.973 | locus YER155C, strain BEM2, stronger effect = lower value 1.01 | locus YER167W, strain BCK2, stronger effect = lower value 1.02 | locus YFR010W, strain ubp6, stronger effect = lower value 0.97 | locus YGL078C, strain dbp3, stronger effect = lower value 1 | locus YGL086W, strain mad1, stronger effect = lower value 1.01 | locus YGL167C, strain pmr1, stronger effect = lower value 0.976 | locus YGL173C, strain kem1, stronger effect = lower value 0.961 | locus YGL227W, strain vid30, stronger effect = lower value 0.981 | locus YGL240W, strain doc1, stronger effect = lower value 0.951 | locus YGL248W, strain PDE1, stronger effect = lower value 1.01 | locus YGL253W, strain hxk2, stronger effect = lower value 1.02 | locus YGR078C, strain PAC10, stronger effect = lower value 1.01 | locus YGR135W, strain pre9, stronger effect = lower value 0.976 | locus YGR229C, strain SMI1, stronger effect = lower value 1.02 | locus YGR252W, strain gcn5, stronger effect = lower value 0.946 | locus YHR013C, strain ard1, stronger effect = lower value 1.02 | locus YHR027C, strain rpn1, stronger effect = lower value 0.997 | locus YHR030C, strain SLT2, stronger effect = lower value 1.01 and 1.06 | locus YHR079C, strain IRE1 (second series), stronger effect = lower value 0.989 | locus YHR079C, strain IRE1, stronger effect = lower value 1.02 | locus YHR094C, strain hxt1, stronger effect = lower value 0.994 | locus YHR129C, strain ARP1, stronger effect = lower value 1.02 | locus YHR142W, strain chs7, stronger effect = lower value 1.02 | locus YHR200W, strain rpn10, stronger effect = lower value 0.991 | locus YIL066C, strain RNR3, stronger effect = lower value 1.02 | locus YIL073C, strain SPO22, stronger effect = lower value 0.988 | locus YIL125W, strain kgd1, stronger effect = lower value 0.998 | locus YIR030C, strain dcg1, stronger effect = lower value 1.01 | locus YJL092W, strain hpr5, stronger effect = lower value 0.99 | locus YJL095W, strain BCK1 (second series), stronger effect = lower value 0.983 | locus YJL095W, strain BCK1, stronger effect = lower value 1 and 1.04 | locus YJL115W, strain asf1, stronger effect = lower value 0.979 | locus YJL129C, strain trk1, stronger effect = lower value 0.972 | locus YJL134W, strain LCB3, stronger effect = lower value 1.01 | locus YJL154C, strain vps35, stronger effect = lower value 0.978 | locus YJL164C, strain tpk1, stronger effect = lower value 1.02 | locus YJL166W, strain qcr8, stronger effect = lower value 0.957 | locus YJL168C, strain set2, stronger effect = lower value 0.988 | locus YJL187C, strain SWE1 (second series), stronger effect = lower value 1.01 | locus YJL187C, strain SWE1, stronger effect = lower value 0.987 | locus YJR043C, strain POL32, stronger effect = lower value 1.04

From PubChem BioAssay AID1159580 (chemical genetic matrix, 2015)
